{"source": "paper PMC7862700", "about": "“An all-to-all approach to the identification of sequence-specific readers for epigenetic DNA modifications on cytosine”", "test_in_all_cases": "DAPPL (digital affinity profiling via proximity ligation, sequencing); 10 mM Tris-HCl pH 7.5, 50 mM NaCl, 1 mM DTT, 4% glycerol, room temperature, 30 min; GST-TFs on glutathione beads, 16-mer random dsDNA library, 0.1% formaldehyde crosslink after washing; high values mean tight binding", "details_in_all_cases": "protein: recombinant; tags: N-terminal GST; dsDNA, one strand shown", "key": {"FLI1": {"target": "T1, FLI1 (Homo sapiens, UniProt Q01543 1-452)", "T1 sequence": "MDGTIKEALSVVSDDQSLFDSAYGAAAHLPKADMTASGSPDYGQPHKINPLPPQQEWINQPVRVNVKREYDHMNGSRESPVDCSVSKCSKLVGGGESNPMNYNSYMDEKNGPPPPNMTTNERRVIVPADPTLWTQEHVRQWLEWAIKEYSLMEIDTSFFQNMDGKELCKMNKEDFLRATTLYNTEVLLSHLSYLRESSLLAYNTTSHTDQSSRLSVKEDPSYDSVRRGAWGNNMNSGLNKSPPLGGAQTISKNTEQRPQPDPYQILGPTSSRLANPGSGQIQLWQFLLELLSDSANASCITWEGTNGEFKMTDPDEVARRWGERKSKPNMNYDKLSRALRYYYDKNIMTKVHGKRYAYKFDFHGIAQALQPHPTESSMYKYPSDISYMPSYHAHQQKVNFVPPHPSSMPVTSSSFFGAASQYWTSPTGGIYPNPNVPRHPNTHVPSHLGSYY", "summary_of_the_method": "(§1)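 After expression in yeast as GST fusions, human transcription factors were bound to glutathione beads, DNA-barcoded and mixed with a tag-only sample. The pools were incubated with 200 nmole of a 16-mer random double-stranded DNA library in Tris/NaCl/DTT/glycerol buffer (30 min, room temperature), washed and crosslinked with 0.1% formaldehyde. Proximity ligation with BsaI/T4 ligase ran for 1 h at 37 °C, before PCR amplification and sequencing on an Illumina NextSeq500. Binding signal is a hexamer's read frequency for a factor divided by its frequency for the tag-only sample.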"}, "ELK1": {"target": "T2, ELK1 (Homo sapiens, UniProt P19419 1-428)", "T2 sequence": "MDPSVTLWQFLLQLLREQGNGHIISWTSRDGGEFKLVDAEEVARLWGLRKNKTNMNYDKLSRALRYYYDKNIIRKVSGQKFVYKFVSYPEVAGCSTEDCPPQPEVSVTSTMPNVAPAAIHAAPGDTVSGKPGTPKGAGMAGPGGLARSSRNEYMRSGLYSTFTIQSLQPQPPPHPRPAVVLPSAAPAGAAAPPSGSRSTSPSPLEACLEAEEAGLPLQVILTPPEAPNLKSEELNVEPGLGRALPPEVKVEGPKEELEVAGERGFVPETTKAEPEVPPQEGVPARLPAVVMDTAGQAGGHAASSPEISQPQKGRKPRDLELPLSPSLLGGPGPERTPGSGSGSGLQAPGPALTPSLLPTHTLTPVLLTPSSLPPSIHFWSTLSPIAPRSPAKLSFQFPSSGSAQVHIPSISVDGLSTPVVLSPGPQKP", "summary_of_the_method": "as §1"}, "GABPA": {"target": "T3, GABPA (Homo sapiens, UniProt Q06546 1-454)", "T3 sequence": "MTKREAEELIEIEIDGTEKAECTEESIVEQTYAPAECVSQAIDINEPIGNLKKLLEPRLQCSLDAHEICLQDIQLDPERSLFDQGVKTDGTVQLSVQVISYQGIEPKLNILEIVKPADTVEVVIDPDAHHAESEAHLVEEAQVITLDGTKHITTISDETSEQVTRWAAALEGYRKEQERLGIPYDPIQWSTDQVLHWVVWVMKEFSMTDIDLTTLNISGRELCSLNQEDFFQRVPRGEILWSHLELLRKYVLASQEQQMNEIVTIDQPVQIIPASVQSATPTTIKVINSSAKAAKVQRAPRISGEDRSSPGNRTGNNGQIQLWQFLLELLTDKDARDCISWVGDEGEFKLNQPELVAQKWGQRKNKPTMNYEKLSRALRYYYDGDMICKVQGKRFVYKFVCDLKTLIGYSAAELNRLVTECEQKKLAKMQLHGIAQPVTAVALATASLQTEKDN", "summary_of_the_method": "as §1"}, "ERG": {"target": "T4, ERG (Homo sapiens, UniProt P11308 1-479)", "T4 sequence": "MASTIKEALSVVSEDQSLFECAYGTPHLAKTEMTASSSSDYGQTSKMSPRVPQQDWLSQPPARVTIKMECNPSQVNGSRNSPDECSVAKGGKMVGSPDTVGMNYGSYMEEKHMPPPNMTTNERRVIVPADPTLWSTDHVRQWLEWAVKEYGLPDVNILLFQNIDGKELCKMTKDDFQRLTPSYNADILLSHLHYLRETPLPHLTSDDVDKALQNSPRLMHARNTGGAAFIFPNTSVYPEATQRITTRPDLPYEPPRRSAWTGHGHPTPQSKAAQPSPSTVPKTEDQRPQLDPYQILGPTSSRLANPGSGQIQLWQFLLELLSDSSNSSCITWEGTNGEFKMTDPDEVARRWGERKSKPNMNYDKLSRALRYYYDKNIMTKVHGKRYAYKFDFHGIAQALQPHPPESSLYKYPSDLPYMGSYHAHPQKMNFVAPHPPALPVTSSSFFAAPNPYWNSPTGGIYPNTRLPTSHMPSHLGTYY", "summary_of_the_method": "as §1"}, "ELF1": {"target": "ELF1 (Homo sapiens, UniProt P32519 1-619)", "sequence (P32519 whole entry)": "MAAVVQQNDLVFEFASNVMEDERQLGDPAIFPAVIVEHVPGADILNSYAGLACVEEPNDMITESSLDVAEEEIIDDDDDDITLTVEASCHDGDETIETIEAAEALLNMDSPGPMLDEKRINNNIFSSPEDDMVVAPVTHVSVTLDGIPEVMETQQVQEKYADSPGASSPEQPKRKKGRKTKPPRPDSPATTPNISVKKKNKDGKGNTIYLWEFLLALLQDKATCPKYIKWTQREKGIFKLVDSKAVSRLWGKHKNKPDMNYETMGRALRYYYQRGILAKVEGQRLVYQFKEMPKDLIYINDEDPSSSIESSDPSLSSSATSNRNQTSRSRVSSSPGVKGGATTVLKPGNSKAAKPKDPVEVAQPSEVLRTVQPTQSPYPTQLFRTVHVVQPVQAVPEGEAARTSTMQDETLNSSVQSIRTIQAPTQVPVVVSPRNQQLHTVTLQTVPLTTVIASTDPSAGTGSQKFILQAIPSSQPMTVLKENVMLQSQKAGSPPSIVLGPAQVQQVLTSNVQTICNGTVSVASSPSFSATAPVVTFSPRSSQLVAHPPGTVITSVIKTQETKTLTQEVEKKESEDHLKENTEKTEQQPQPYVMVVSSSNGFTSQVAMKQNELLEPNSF", "summary_of_the_method": "as §1"}, "EHF": {"target": "T5, EHF (Homo sapiens, UniProt Q9NZC4 1-300)", "T5 sequence": "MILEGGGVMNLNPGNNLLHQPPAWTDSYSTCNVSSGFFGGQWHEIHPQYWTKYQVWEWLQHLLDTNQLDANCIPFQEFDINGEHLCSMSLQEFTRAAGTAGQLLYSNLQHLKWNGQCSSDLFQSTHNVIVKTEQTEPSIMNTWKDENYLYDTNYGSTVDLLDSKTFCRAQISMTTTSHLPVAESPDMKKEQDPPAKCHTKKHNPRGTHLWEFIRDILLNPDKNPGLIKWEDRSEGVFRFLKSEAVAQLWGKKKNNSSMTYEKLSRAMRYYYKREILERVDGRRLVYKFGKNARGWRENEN", "summary_of_the_method": "as §1"}, "SPI1": {"target": "SPI1 (Homo sapiens, UniProt P17947 1-270)", "summary_of_the_method": "as §1"}, "SPIB": {"target": "SPIB (Homo sapiens, UniProt Q01892 1-262)", "sequence (Q01892 whole entry)": "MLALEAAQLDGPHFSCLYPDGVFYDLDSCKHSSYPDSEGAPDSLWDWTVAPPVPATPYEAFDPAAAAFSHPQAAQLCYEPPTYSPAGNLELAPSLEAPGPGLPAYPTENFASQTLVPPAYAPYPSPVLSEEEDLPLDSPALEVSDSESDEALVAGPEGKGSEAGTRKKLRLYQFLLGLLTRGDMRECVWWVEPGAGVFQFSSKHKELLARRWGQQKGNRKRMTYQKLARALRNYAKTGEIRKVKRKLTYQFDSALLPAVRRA", "summary_of_the_method": "as §1"}, "ELK3": {"target": "T6, ELK3 (Homo sapiens, UniProt P41970 1-407)", "T6 sequence": "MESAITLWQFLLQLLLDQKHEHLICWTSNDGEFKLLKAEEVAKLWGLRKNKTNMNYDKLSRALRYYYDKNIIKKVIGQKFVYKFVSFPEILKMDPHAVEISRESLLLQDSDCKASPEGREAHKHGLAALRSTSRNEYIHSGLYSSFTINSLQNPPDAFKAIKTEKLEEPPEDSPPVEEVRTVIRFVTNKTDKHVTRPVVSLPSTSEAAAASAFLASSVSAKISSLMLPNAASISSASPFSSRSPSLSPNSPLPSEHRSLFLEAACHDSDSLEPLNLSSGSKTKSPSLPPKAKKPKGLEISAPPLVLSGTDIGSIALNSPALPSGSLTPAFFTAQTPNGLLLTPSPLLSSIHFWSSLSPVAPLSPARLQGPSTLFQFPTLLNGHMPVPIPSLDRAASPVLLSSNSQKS", "summary_of_the_method": "as §1"}}}
{"sequence": "ATGCGA", "values": [{"measurement": "binding signal", "setting": "FLI1", "value": "1.18 fold enrichment (6-mer frequency, TF over GST control)"}, {"measurement": "binding signal", "setting": "ELK1", "value": "1.27 fold enrichment (6-mer frequency, TF over GST control)"}, {"measurement": "binding signal", "setting": "GABPA", "value": "1.24 fold enrichment (6-mer frequency, TF over GST control)"}, {"measurement": "binding signal", "setting": "ERG", "value": "1.21 fold enrichment (6-mer frequency, TF over GST control)"}, {"measurement": "binding signal", "setting": "ELF1", "value": "1.26 fold enrichment (6-mer frequency, TF over GST control)"}, {"measurement": "binding signal", "setting": "EHF", "value": "1.23 fold enrichment (6-mer frequency, TF over GST control)"}, {"measurement": "binding signal", "setting": "SPI1", "value": "1.19 fold enrichment (6-mer frequency, TF over GST control)"}, {"measurement": "binding signal", "setting": "SPIB", "value": "1.12 fold enrichment (6-mer frequency, TF over GST control)"}, {"measurement": "binding signal", "setting": "ELK3", "value": "1.14 fold enrichment (6-mer frequency, TF over GST control)"}]}
